GLP-1R inv ag = qHTS of GLP-1 Receptor Inverse Agonists (Inhibition Mode). Glucagon-like peptide 1 receptor (Homo sapiens), P43220. HEK293 GLP-1R CRE-luciferase, luminescence, 24 h; GLP-1R form is constitutively active. Potency, µM (top dose mostly 38.3 µM), most hits filed as inhibitors. hit rate 1.6% among 410,000; also: nearly all actives have a fitted effect of over 55% in size
Target sequence (P43220 whole entry, looked up): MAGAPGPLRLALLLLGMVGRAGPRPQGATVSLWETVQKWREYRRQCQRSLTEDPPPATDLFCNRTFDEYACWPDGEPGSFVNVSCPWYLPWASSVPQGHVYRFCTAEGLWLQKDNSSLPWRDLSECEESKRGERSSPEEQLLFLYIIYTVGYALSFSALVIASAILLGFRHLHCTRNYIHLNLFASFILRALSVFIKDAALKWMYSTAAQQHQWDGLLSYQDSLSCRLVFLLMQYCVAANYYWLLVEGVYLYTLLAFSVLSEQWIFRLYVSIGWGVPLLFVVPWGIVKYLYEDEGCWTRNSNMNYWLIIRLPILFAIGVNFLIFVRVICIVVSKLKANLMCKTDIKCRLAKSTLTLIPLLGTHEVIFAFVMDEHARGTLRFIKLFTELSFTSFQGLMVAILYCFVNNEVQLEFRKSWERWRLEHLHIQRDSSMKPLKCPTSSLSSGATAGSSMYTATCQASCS
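Constitutively active GLP-1R drives a cAMP-responsive luciferase in stably transfected HEK293 cells; test compounds are added after overnight (12 h) attachment and left 24 hr, and signal loss in luminescence marks inhibition.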
GLP1R ag = qHTS of GLP-1 Receptor Agonists; hit rate 0.007% among 380,000; AID 624172, 2012; HEK293 GLP-1R CRE-luciferase, luminescence, 4-6 h; cells express a hypersensitive GLP-1R form; Potency, µM (titrated, usually from 45.6 µM), usual class: activators; Glucagon-like peptide 1 receptor (Homo sapiens), P43220
ATXN2 expr inh = Primary qHTS for Inhibitors of ATXN expression; AID 1745845, 2022; HEK-293 ATXN2-luciferase reporter, luminescence, 24 h; hit rate 0.72% among 360,000; Potency, µM (doses to about 57 µM), usual class: inhibitors; also: nearly all actives have a fitted effect of over 55% in size
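ATXN2-luciferase reporter cells (luciferase flanked by upstream and downstream ATXN2 gene portions) were treated 24 h at 37 °C with compounds at up to 57 uM. SteadyGlo luminescence gave expression; GF-AFC fluorescence gave viability.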
S2 tox = Viability Counterscreen for Primary qHTS for Inhibitors of ATXN expression | S2 cells (HEK-293 line with an ATXN2-luciferase reporter) viability, CellTiter-Fluor protease fluorescence, 24 h | Potency, µM (series often up to 56.7 µM), actives largely listed as cytotoxic | hit rate 0.49% among 400,000 | AID 651635, 2014; also: nearly all actives have a fitted effect of over 40% in size
HepG2 viability = qHTS for Inhibitors of TGF-b: Cytotox Counterscreen; HepG2 CAGA-GFP viability, ATP luminescence, 18 h; Potency, µM (titrated, usually from 46.1 µM), most hits filed as cytotoxic; hit rate 0.76% among 410,000
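HepG2 CAGA-GFP cells (1000/well, DMEM with 1% FBS) received compound, then TGF-beta at 500 pg/mL final, and were incubated 18 hours at 37 degrees C. Viability was read by CellTiter-Glo luminescence. Media-only wells were set as complete cell-killing and DMSO as no toxicity.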
TGFb SMAD3 inh = qHTS for Inhibitors of TGF-b | HepG2 CAGA-GFP TGF-b/SMAD3 reporter, GFP fluorescence, 18 h; TGF-beta stimulated, 500 pg/mL final | Potency, µM (top dose mostly 46.1 µM), most hits filed as inhibitors | hit rate 1.2% among 410,000 | AID 588855, 2011; also: nearly all actives have a fitted effect of over 65% in size
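Read-out: total well GFP (ex488/em500-530) summed from mean per-cell fluorescence. Cells: HEPG2 CAGA-GFP, 1% FBS DMEM, 18 h at 37 degrees C with 500 pg/mL final TGF-beta. Unstimulated wells served as the full-inhibition control; stimulated DMSO wells = 0%.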
A number is an active result; i = inactive; ? = inconclusive; nt = not tested or not shown; [ ] = dose if it differs, or a comment. The list is not random: actives were taken first. Their share in the collection is about 3.7%. Calls follow the shape of the dose curve; as a rule, active = well fitted curve in the direction sought with a large enough effect; inconclusive = small, poorly fitted or top-dose-only effect, or another doubt; inactive = no such curve, though single readings can be large; an effect the other way counts as inactive or inconclusive.

SMILES	GLP-1R inv ag	GLP1R ag	ATXN2 expr inh	S2 tox	HepG2 viability	TGFb SMAD3 inh
CC(C)c1ccc(C2Sc3ccccc3NC3=C2C(=O)c2ccccc23)cc1 (stereo not drawn)	8.91µM	nt	nt	nt	i	nt
CC1(C)CC(=O)C(C(C#Cc2ccccc2)C2=C(O)CC(C)(C)CC2=O)=C(O)C1	?	i	?	?	i	?
CC(=O)Nc1ccc(C2Sc3ccccc3NC3=C2C(=O)c2ccccc23)cc1 (stereo not drawn)	i	nt	i	15.8µM	i	?
COc1cc2c(cc1OC)/C(=C/c1ccc(N(C)C)cc1)C=C2	nt	nt	nt	nt	i	i
C#CCn1c(S(=O)(=O)Cc2ccc(F)cc2)nc(-c2ccccc2)c1-c1ccccc1	5.62µM	i	i	i	i	i
CCN1C(=O)c2ccccc2C1Nc1ccc(OCCN2CCCCC2)cc1 (stereo not drawn)	nt	nt	i	i	nt	nt
CCOC(=O)CSc1nc2cc(OC)c(OC)cc2cc1C#N	nt	nt	nt	nt	i	i
O=C(OCc1cccc(C(F)(F)F)c1)c1cc([N+](=O)[O-])ccc1N1CCOCC1	10µM	i	i	i	i	?
Cc1ccc(SCC(Cc2ccccc2)N2CCN(C)CCC2=O)cc1 (stereo not drawn)	nt	nt	nt	nt	i	i
Cc1ccc(C(=O)N2CCN(c3ccc(NC(=S)NC(=O)c4cccs4)cc3)CC2)cc1	8.91µM	i	?	i	i	i
Cc1ccc2oc(C(=O)Nc3sc4c(c3C(=O)NCc3ccccc3)CCCC4)cc(=O)c2c1	i	nt	i	i	i	i
CCC1SC2=NC(C)=C(C(=O)OCCOC)C(/C=C/c3ccccc3OC)N2C1=O (stereo not drawn)	?	i	i	i	i	i
CCc1cccc(NS(=O)(=O)c2ccc3c(c2)CC(C)N3C(=O)C2CC2)c1 (stereo not drawn)	?	nt	i	?	i	7.1µM
Cn1nc([N+](=O)[O-])nc1Sc1nnc(-c2ccccc2)o1	5.62µM	i	i	?	i	?
COC(CN(C(=O)CCl)C(C(=O)NC1CCCCC1)c1ccccc1C)OC (stereo not drawn)	10µM	i	?	?	i	i
CC(C(=O)NCCC1=CCCCC1)c1ccc([N+](=O)[O-])cc1 (stereo not drawn)	10µM	i	i	i	i	i
Cc1ccc(C(C)C)c(OCc2ccc(C(=O)N/N=C/c3ccc(O)cc3O)cc2)c1	i	i	10µM	?	i	?
c1ccc(Nc2nc(N3CCCCC3)nc(N3CCCCC3)n2)cc1	10µM	i	i	i	i	i
O=S1(=O)CCO[C@H]2CCCC[C@@H]2N1Cc1cccc(F)c1	nt	nt	nt	nt	i	i
CCCC(=O)O[C@@H]1C[C@@H](C)N(C(=O)c2ccccc2)c2ccc(C)cc21	10µM	i	i	i	i	?
Cc1cnc2ccc3ccccc3c2c1C	nt	nt	nt	nt	i	i
CC1=C(C(=O)Nc2ccc(Cl)cc2)C(c2ccccc2)n2ncc(C(=O)Nc3ccccc3)c2N1 (stereo not drawn)	?	nt	nt	nt	i	?
Cc1ccc(S(=O)(=O)/N=C2/C=C(Sc3ncn[nH]3)C(=O)c3ccccc32)cc1	i	i	?	?	2µM	1µM
COc1ccc(N2CCN(C(=O)c3cn(C4CCCCC4)c(=O)c4c3c3ccccc3n4C)CC2)cc1	?	nt	i	11.2µM	i	?
CCN(CC)CCNC(=O)c1nn(-c2ccc(Cl)cc2)c2c1CCc1cc(OC)ccc1-2	4.5µM	i	?	?	14µM	?
SMILES	GLP-1R inv ag	GLP1R ag	ATXN2 expr inh	S2 tox	HepG2 viability	TGFb SMAD3 inh
Cc1ccc(Nc2cc(C)c3c(O)cccc3n2)cc1C	?	i	i	?	i	?
Nc1nc(N)c2c(Oc3ccc(F)cc3)cccc2n1	nt	nt	nt	nt	i	13µM
CN(C)c1ccc(N=Nc2ccc(C(=O)O)cc2)cc1	2.51µM	i	i	?	i	i
c1ccc(-c2nnsc2-c2ncc[nH]2)cc1	i	i	i	i	i	i
CC1CC=CC2C1C(=O)N(Cc1ccccc1)C2c1ccoc1 (stereo not drawn)	nt	nt	nt	nt	i	?
COc1ccc(N/N=C(/N=Nc2nc(C)cc(=O)[nH]2)c2ccccc2)cc1	?	i	?	28µM	i	?
Clc1ccc(Oc2nc(Oc3ccc(Cl)cc3)nc(N3CCOCC3)n2)cc1	?	i	i	i	i	i
O=C(Nc1nnc(-c2ccc3c(c2)OCCO3)o1)c1ccc(Cc2ccccc2)cc1	i	i	?	25µM	i	?
CCc1ccc(C(C)NC(=O)c2ccc3c(c2)OCO3)cc1 (stereo not drawn)	11µM	i	i	i	i	i
Oc1cccc2cc(Nc3ccccc3)cnc12	nt	i	7.1µM	?	i	3.5µM
Cc1ccc(C(O)(C(=O)NN(C(=O)c2ccccc2)c2ccccc2)c2ccc(C)cc2)cc1	i	i	i	i	i	i
COc1cc(CNC2CCCC2)cc(Cl)c1OCc1ccccc1F	3.5µM	i	20µM	nt	11µM	?
CCOC(=O)c1c(NC(=O)CN2CCN(S(=O)(=O)c3cc(Cl)ccc3Cl)CC2)sc(C(=O)N(C)C)c1C	?	i	i	?	i	10µM
N#Cc1nc(COc2ccc(-c3ccccc3)cc2)oc1N1CCC(C(N)=O)CC1	nt	nt	nt	nt	i	i
Cc1ccccc1CNC(=O)Cn1c(=O)c2cccn2c2cccnc21	i	nt	nt	nt	i	i
O=C(Nc1cc(F)ccc1F)C1CCCN1S(=O)(=O)c1cccc2nsnc12 (stereo not drawn)	i	i	i	i	i	?
C[C@@H]1CN([C@@H](C)CO)S(=O)(=O)c2ccc(Br)cc2O[C@H]1CN(C)Cc1ccccc1F	?	i	?	?	i	?
COC(=O)N/N=C/c1cn(CCOc2cccc(OC)c2)c2ccccc12	?	i	nt	i	i	?
CCOC(=O)C(C(=O)OCC)c1cc(Br)c2noc3c2c1C(=O)c1ccccc1-3	i	i	11.2µM	20µM	i	6.31µM
O=C(NNc1ccc([N+](=O)[O-])cc1)c1ccccc1Cl	1.78µM	i	nt	i	i	i
CCN1CCN(CC(=O)Nc2sc3c(c2C#N)CCC(C)C3)CC1 (stereo not drawn)	2µM	i	i	i	i	i
CN(C)CCN(Cc1ccccc1)c1ccnc(N(C)C)c1C#N	i	i	i	i	i	i
O=[N+]([O-])c1ccc(S(=O)Cc2ccccc2)c([N+](=O)[O-])c1 (stereo not drawn)	?	i	?	21µM	i	7.9µM
Cc1cc(Br)cn2c(Cc3cccc(Cl)c3)c(-c3cccc(Cl)c3)nc12	10µM	i	i	i	nt	nt
CCN(N=O)c1ccc(/C=C/c2ccnc3ccccc23)cc1	nt	nt	nt	nt	i	i
Cc1nc2c(c(C)c1CCC(=O)N1CCN(c3ccccc3)CC1)c(=O)n(C)c(=O)n2C	i	i	i	i	i	i
